# According to PubChem BioAssay AID540341 (National Center for Advancing Translational Sciences (NCATS), 2011):
# Records with an inconclusive call do not appear. Calls of active or inactive are those of the source. The call rests on the fitted dose curve; in most records, active means well fitted curve in the direction sought with a large enough effect; inconclusive means small, poorly fitted or top-dose-only effect, or another doubt; inactive means no such curve, though single readings can be large or run the other way.
# Biological target: Lysosomal acid glucosylceramidase (Homo sapiens) (UniProt P04062)
# Experiment: Activators of Human alpha-Glucosidase as a Potential Chaperone Treatment of Pompe Disease: Glucocerebrosidase Counter Screen
# Conditions: Purified GBA enzyme, 4MU-beta-glucoside fluorescence, 40 min; series mostly up to 57.1 µM
# Description: Alpha-glucosidase is responsible for hydrolysis of terminal, non-reducing 1,4-linked alpha-D-glucose residues with release of alpha-D-glucose. It is a lysosomal hydrolase that is required for the degradation of a small percentage (1-3%) of cellular glycogen in human. Deficiency of this enzyme results in glycogen-storage disease type II (GSDII), also referred to as Pompe disease, an autosomal recessive disorder. Structurally normal glycogen is accumulated in lysosomes and cytoplasm in affected patients, primarily in muscle tissues. Excessive glycogen storage within lysosomes may interrupt normal functioning of other organelles and leads to cellular injury. In turn, this leads to enlargement and dysfunction of the entire organ involved (eg, cardiomyopathy and muscle weakness). It has reported that the improper folding and trafficking of alpha-glucosidase resulting from the genetic mutations may account for a significant number of Pompe patients. […] We optimized this alpha-glucosidase assay in 1536-well plate format for identifying the novel small molecule inhibitors with the structures other than the sugar analogs in order to develop the new pharmacological chaperones. NIH Chemical Genomics Center [NCGC] NIH Molecular Libraries Probe Production Centers Network [MLPCN] MLPCN Grant: MH086442-01 Assay Submitter (PI): Wei Zheng
# This is a fluorogenic enzyme assay with 4-methylumbelliferyl-beta-D-glucopyranoside as the substrate and purified wildtype glucocerebrosidase as the enzyme preparation. Upon the hydrolysis of this fluorogenic substrate, the resulting product, […] which can be detected by a standard fluorescence plate reader. Data were normalized to the controls for basal activity (without enzyme) and 100% activity (with enzyme). The AC50 values were determined from concentration-response data modeled with the standard Hill equation. Assay buffer: 50 mM citric acid (titrated with potassium phosphate to pH 5.0), 100 mM potassium chloride, 10 mM sodium chloride, 1 mM magnesium chloride, 0.01% Tween-20. 1536-well assay protocol: (1) Add 2 ul/well of glucocerebrosidase enzyme solution (5 nM final) (2) Add 23 nL compounds in DMSO solution. The final titration was 0.5 nM to 58 uM. (3) Add 2 ul of substrate (1 mM final) (4) Incubate at 37C for 40 min. (5) Add 2 ul stop solution (1M NaOH and 1M Glycine mixture, pH 10) (6) Detect the assay plate in a ViewLux plate reader (PerkinElmer) with Ex=365 nm and Em=440nm. Keywords: Glucocerebrosidase, beta-glucosidase, Gaucher Disease, pharmacological chaperone, chaperone therapy, high throughput screening, glucocerebrosidase inhibitor, MLSMR, MLSCN, NIH Roadmap, qHTS and NCGC
# Sequence of Lysosomal acid glucosylceramidase (Homo sapiens) (P04062 whole entry, looked up): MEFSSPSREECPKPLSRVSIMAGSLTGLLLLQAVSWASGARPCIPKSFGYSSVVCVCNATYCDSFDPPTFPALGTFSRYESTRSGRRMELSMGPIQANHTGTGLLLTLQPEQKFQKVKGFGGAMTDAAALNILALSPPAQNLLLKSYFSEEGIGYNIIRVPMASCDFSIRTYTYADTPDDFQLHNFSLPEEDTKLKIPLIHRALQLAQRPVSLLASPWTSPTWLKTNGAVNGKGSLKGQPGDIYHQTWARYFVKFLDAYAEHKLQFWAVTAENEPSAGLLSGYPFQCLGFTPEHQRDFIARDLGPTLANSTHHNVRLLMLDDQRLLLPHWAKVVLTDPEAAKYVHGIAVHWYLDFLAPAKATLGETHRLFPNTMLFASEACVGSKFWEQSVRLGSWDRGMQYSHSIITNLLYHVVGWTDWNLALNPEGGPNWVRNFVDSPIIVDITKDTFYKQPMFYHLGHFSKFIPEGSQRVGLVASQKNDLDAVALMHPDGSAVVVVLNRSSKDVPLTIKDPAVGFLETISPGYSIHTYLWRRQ
row,SMILES,outcome
1,COc1ccc(CCn2c(=S)[nH]c(=O)c3c(C)cc(C)nc32)cc1OC,inactive
2,CCCN1CNc2c(c(=O)[nH]c(=S)n2CCc2ccc(C)c(C)c2)C1,inactive
3,CCCN1CNc2c(c(=O)[nH]c(=S)n2CCc2ccsc2)C1,inactive
4,OCCNc1nc(-c2cccs2)nc2ccccc12,inactive
5,COc1ccc(CCn2c(=S)[nH]c(=O)c3[nH]cnc32)cc1OC,inactive
6,O=S(=O)(c1ccc(Cl)cc1)N1CCN(c2nc(-c3cccs3)nc3ccccc23)CC1,inactive
7,CCCN1CNc2c(c(=O)[nH]c(=S)n2CCc2cccc(C)c2C)C1,inactive
8,O=S(=O)(c1ccc(Cl)cc1)N1CCN(c2nc(Nc3cc(Cl)ccc3O)nc3ccccc23)CC1,inactive
9,COc1ccc(CCc2c[nH]c(=O)c3cncnc23)cc1OC,inactive
10,CCCN1CNc2c(c(=O)[nH]c(=S)n2CCc2cc(Cl)ccc2Cl)C1,inactive
11,COc1ccc(CCn2c3c(c(=O)[nH]c2=S)CN(C(C)C)CN3)cc1OC,inactive
12,COc1ccc(CCn2c3c(c(=O)[nH]c2=S)CN(c2ccccc2)CN3)cc1OC,inactive
13,CCCN1CNc2c(c(=O)[nH]c(=S)n2CCc2cc(C)ccc2C)C1,inactive
14,CCCN1CNc2c(c(=O)[nH]c(=S)n2CCc2cc(Cl)cc(Cl)c2)C1,inactive
15,CCCN1CNc2c(c(=O)[nH]c(=S)n2Cc2ccc(OC)c(OC)c2)C1,inactive
16,c1csc(-c2nc(NCC3CCCO3)c3ccccc3n2)c1 (stereo unspecified),inactive
17,CCCN1CNc2c(c(=O)[nH]c(=O)n2CCc2ccc(OC)c(OC)c2)C1,inactive
18,CCCN1CNc2c(c(=O)[nH]c(=S)n2CCc2ccc3c(c2)OCCO3)C1,inactive
19,CCCN1CNc2c(c(=O)[nH]c(=S)n2CCc2cccc(Cl)c2Cl)C1,inactive
20,COc1ccc(CCn2c3c(c(=O)[nH]c2=S)CN(C)CN3)cc1OC,inactive
21,COc1ccc(C#Cc2cnc(Cl)c3cncnc23)cc1OC,inactive
22,COc1ccc(CCn2c(=S)[nH]c(=O)c3nccnc32)cc1OC,inactive
23,COc1ccc(C#Cc2c[nH]c(=O)c3cncnc23)cc1OC,inactive
24,CCCN1CNc2c(c(=O)[nH]c(=S)n2CCc2c(C)cccc2C)C1,inactive
25,CCCN1CNc2c(c(=O)[nH]c(=S)n2CCC(C)(C)C)C1,inactive
26,CCCN1CNc2c(c(=O)[nH]c(=S)n2CCc2ccc(C)cc2C)C1,inactive
